Assay results: PubChem BioAssay
Active and inactive are the calls of the source. Unless noted, no rule for the calls is given here.

Assays:
[1] = system: Wnt5a (protein binding on small-molecule microarray); experiment: small molecules binding Wnt5a protein – biophysical, small-molecule microarray, 635/667 nm fluorescence, primary screen (AID 1142); details: 635 nm fluorescence, higher = more signal;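 also: fluorescence read at 667 nm with signal to noise per printed feature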
[2] = ATP-based viability of Huh7 replicon cells – cell-based, CellTiter-Glo luminescence, basal, 48 h, cytotoxicity control for HCV replication inhibitor project, primary screen (AID 1143); details: higher = more signal, called active from +8 up or from −8 down;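 also: Huh7 hepatoma cells carrying a hepatitis C replication reporter with no stimulus; test concentration not given here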
[3] = Pseudomonas biofilm growth suppression – PAO1 strain, BacTiter-Glo luminescence, LB-PBS, primary screen (AID 1144); details: P. aeruginosa PAO1 biofilm, 12 h, higher = more signal
[4] = basal CRE-LacZ reporter activity in PC12 – cell-based, unstimulated, primary screen (AID 1145); details: no forskolin, luminescence, 4.5 h, higher = more signal, called active from +8 up or from −8 down
[5] = forskolin-driven CRE-LacZ activity in PC12 – cell-based, CRE-LacZ reporter, forskolin-stimulated, primary screen (AID 1146); details: luminescence, 4.5 h, higher = more signal, called active from +8 up or from −8 down;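 also: PC12 cells with 6xCRE LacZ reporter stimulated by forskolin 10 µM; beta-galactosidase reporter signal reflecting CREB driven transcription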
[6] = target: Streptavidin (Streptomyces avidinii) (UniProt P22629); experiment: compounds binding control protein streptavidin – biophysical, small-molecule microarray, 635/667 nm fluorescence, artefact control for SMM compound annotation, primary screen (AID 1147); details: higher = more signal;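 also: signal reflects streptavidin binding to arrayed compounds as a control protein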
Chain of Streptavidin (Streptomyces avidinii) (P22629 whole entry, looked up): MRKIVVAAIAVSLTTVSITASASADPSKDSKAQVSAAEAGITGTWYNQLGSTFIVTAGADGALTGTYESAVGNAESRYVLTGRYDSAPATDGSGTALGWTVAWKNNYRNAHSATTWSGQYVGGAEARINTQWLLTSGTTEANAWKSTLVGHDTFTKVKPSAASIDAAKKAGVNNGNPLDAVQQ

[7] = probe aInhba binding on compound microarray – biochemical, small-molecule microarray, 635/667 nm fluorescence, primary screen (AID 1148); details: higher = more signal;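 also: score merges 667nm spot fluorescence with signal-to-noise for antibody binding to printed compounds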
[8] = target: Torsin-1A (Homo sapiens) (UniProt O14656); experiment: TOR1A wild-type binding on microarray – cell lysate, small-molecule microarray, lysate, 635/667 nm, primary screen (AID 1149); details: COS7 hTOR1A-WT lysate, 635 nm fluorescence, higher = more signal
Chain of Torsin-1A (Homo sapiens) (O14656 whole entry, looked up): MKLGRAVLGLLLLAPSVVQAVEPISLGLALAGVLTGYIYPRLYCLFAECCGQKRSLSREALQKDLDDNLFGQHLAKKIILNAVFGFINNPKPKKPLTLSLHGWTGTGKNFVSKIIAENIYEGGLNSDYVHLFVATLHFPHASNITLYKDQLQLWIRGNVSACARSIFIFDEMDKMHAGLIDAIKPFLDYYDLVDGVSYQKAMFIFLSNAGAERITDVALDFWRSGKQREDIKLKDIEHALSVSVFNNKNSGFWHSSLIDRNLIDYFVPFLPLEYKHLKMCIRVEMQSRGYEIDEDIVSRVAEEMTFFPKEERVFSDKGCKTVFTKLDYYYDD

[9] = target: Torsin-1A (Homo sapiens) (UniProt O14656); experiment: torsin A mutant lysate binding on microarrays – cell lysate, small-molecule microarray, COS7 lysate, 635/667 nm fluorescence, primary screen (AID 1150); details: COS7 hTOR1A mutant lysate, 635 nm fluorescence, higher = more signal;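 also: score pools 667 nm emission and signal to noise measuring lysate protein binding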
[10] = system: Sonic hedgehog protein (Shh); experiment: Sonic hedgehog microarray binding compounds – biochemical, small-molecule microarray, 635/667 nm fluorescence, primary screen (AID 1151); details: 635 nm fluorescence, higher = more signal;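 also: Shh protein binding to compounds spotted on small-molecule microarray slides; score combines spot fluorescence intensity with signal-to-noise across triplicate slides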
[11] = optical density shifts of acrAB sulA E. coli – strain DRC41, OD650, 48 h, E. coli filamentation inducer project, primary screen (AID 1152); details: higher = more signal, called active from +8 up or from −8 down;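 also: E. coli MC1000 strain DRC41 lacking acrAB efflux pump and sulA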
[12] = probe aLefty1 binding on compound microarray – biochemical, small-molecule microarray, 635/667 nm fluorescence, primary screen (AID 1153); details: higher = more signal;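 also: score merges spot fluorescence with signal-to-noise ratio from the scanned slide images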
[13] = plasmodial surface anion channel blockers, osmotic lysis – cell-based, P. falciparum Indochina, OD700, 1 h, primary screen (AID 1154); details: P. falciparum Indochina infected RBC osmotic lysis, higher = more signal, called active from +8 up or from −8 down
[14] = plasmodial surface anion channel blockers, osmotic lysis – cell-based, P. falciparum Indochina, OD700, 2 h, primary screen (AID 1155);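 also: lysis reports solute entry through the parasite surface anion channel PSAC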; details: P. falciparum Indochina infected erythrocytes, higher = more signal, called active from +8 up or from −8 down
[15] = changes in parasitized red cell lysis, either direction – P. falciparum Indochina, OD700, 3 h, PSAC antagonist project, primary screen (AID 1156); details: P. falciparum-infected erythrocytes, osmotic lysis, higher = more signal, called active from +8 up or from −8 down
[16] = plasmodial surface anion channel blockers, osmotic lysis – cell-based, P. falciparum Indochina, OD700, 18 h, primary screen (AID 1157); details: P. falciparum Indochina infected erythrocytes, osmotic lysis OD700, 18 h; higher = more signal, called active from +8 up or from −8 down
[17] = S6 kinase pathway phospho-S6 level changes – cell-based, A549, cytoblot, luminescence, serum-stimulated, primary screen (AID 1158); details: 5 h, higher = more signal;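 also: serum-stimulated A549 lung adenocarcinoma cells; signal is phosphorylated S6 detected by cytoblot immunostaining with HRP secondary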
[18] = target: NADPH oxidase 2 (Homo sapiens) (UniProt P04839); experiment: compounds shifting NOX2 Amplex Red fluorescence – cell-based, HEK293-NOX2, PMA-stimulated, NOX inhibitor project, primary screen (AID 1159); details: 45 min, higher = more signal, called active from +8 up or from −8 down; also: test concentration not given here
Chain of NADPH oxidase 2 (Homo sapiens) (P04839 whole entry, looked up): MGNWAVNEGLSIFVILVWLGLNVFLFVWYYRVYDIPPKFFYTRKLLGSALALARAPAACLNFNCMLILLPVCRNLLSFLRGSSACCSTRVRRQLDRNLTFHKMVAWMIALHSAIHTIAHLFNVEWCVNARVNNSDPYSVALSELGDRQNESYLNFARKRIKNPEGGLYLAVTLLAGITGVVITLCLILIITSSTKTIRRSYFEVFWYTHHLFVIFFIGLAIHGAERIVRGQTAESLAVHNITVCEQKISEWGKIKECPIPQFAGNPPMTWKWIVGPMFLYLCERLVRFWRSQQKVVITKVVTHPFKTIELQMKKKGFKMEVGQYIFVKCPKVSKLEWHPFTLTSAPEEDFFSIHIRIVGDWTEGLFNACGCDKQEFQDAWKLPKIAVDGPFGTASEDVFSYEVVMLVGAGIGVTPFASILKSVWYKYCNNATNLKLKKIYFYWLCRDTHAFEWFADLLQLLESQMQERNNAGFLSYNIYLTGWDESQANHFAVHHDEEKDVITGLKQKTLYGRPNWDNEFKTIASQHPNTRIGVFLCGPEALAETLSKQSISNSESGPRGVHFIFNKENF

[19] = target: NADPH oxidase 4 (Homo sapiens) (UniProt Q9NPH5); experiment: compounds shifting NOX4 Amplex Red fluorescence – cell-based, HEK293-NOX4, tetracycline-induced, NOX inhibitor project, primary screen (AID 1160); details: HEK293-NOX4, Amplex Red H2O2 fluorescence, 45 min; higher = more signal, called active from +8 up or from −8 down
Chain of NADPH oxidase 4 (Homo sapiens) (Q9NPH5 whole entry, looked up): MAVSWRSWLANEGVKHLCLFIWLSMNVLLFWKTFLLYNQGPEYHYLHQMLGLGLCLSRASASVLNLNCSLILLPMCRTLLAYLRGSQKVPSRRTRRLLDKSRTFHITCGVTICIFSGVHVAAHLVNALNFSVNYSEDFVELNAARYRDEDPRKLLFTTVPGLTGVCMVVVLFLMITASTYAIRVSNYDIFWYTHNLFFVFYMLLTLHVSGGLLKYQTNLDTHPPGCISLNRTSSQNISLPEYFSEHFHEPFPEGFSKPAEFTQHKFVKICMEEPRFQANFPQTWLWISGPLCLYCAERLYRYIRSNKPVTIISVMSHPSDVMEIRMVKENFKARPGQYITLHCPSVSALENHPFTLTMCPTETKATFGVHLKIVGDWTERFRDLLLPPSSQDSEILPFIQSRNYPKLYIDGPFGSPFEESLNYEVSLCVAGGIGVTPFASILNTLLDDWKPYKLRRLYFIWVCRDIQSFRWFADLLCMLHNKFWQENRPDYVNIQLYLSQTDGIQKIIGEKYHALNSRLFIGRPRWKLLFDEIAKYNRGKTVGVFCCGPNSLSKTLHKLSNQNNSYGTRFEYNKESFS

[20] = target: NADPH oxidase 5 (Homo sapiens) (UniProt Q96PH1); experiment: compounds shifting NOX5 Amplex Red fluorescence – cell-based, HEK293-NOX5, NOX inhibitor project, primary screen (AID 1161); details: HEK293-NOX5, ionomycin, 45 min, higher = more signal
Chain of NADPH oxidase 5 (Homo sapiens) (Q96PH1 whole entry, looked up): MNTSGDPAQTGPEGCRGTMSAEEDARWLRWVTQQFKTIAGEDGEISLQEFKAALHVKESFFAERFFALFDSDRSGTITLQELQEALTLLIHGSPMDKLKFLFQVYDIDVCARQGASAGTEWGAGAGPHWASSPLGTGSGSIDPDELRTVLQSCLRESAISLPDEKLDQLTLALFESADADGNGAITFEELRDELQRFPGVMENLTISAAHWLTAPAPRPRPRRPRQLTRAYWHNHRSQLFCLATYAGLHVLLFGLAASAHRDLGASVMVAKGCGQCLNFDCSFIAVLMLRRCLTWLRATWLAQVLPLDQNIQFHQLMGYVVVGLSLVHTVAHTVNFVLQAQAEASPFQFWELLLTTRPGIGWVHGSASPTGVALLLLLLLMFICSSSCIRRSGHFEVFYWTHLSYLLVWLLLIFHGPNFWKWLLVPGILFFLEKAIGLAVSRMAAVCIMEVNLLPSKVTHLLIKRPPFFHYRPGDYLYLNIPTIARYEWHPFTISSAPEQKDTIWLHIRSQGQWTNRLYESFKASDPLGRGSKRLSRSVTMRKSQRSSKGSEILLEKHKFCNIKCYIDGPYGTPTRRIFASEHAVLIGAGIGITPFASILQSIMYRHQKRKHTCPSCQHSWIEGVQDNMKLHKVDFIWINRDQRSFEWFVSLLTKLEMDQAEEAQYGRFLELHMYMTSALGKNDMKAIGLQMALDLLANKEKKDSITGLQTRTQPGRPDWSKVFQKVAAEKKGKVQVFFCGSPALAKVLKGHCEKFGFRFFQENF

Structure (SMILES)	composite z-score [1]	z-score [2]	z-score [3]	z-score [4]	z-score [5]	composite z-score [6]	composite z-score [7]	composite z-score [8]	composite z-score [9]	composite z-score [10]	z-score [11]	composite z-score [12]	z-score [13]	z-score [14]	z-score [15]	z-score [16]	z-score [17]	z-score [18]	z-score [19]	z-score [20]
COCCOC(=O)N1C(=O)[C@@]2(c3cc(C#Cc4ccc(OC)cc4)ccc31)[C@H](C(=O)N1CCc3cc(OC)c(OC)cc3C1)[C@H]1C(=O)O[C@H](c3ccccc3)[C@H](c3ccccc3)N1[C@@H]2c1ccc(O)cc1	0.783	-0.637 (inactive)	0.693 (inactive)	-0.0688 (inactive)	0.236 (inactive)	0.802	1.06	0.58	0.984	0.813	0.515 (inactive)	1.05	1.74 (inactive)	0.402 (inactive)	0.295 (inactive)	0.285 (inactive)	0.269	0.987 (inactive)	-1.37 (inactive)	0.321
C#CCNS(=O)(=O)N(C)C	-0.006	0.251 (inactive)	-0.441 (inactive)	-0.882 (inactive)	0.526 (inactive)	0.0573	-0.222	0.073	0.0442	0.666	1.14 (inactive)	-0.103	0.132 (inactive)	0.262 (inactive)	-0.395 (inactive)	0.0625 (inactive)	0.32	-0.533 (inactive)	0.183 (inactive)	0.112
CN(C)CCCCCCNC(=O)[C@@H]1C[C@@H]2C(=O)NCC(=O)N2[C@@H]1c1ccc(O)cc1	0.781	-0.981 (inactive)	-0.162 (inactive)	0.147 (inactive)	0.625 (inactive)	0.28	-0.102	0.97	1.32	1.93	-0.407 (inactive)	0.298	0.755 (inactive)	-0.296 (inactive)	0.794 (inactive)	-0.114 (inactive)	-0.341	-0.289 (inactive)	0.12 (inactive)	0.524
N#Cc1ccc(NN2C(C(O)c3ccco3)C=CC3C(=O)N(c4ccccc4)C(=O)C32)cc1 (stereo not given)	0.0896	1.34 (inactive)	-0.768 (inactive)	-0.136 (inactive)	0.2 (inactive)	0.252	0.0183	0.135	-0.236	-0.0404	-4.51 (inactive)	0.135	7.71 (inactive)	1.67 (inactive)	1.12 (inactive)	0.826 (inactive)	-0.555	-0.911 (inactive)	-4.51 (inactive)	-2.69
COC(=O)[C@@]1(Cc2ccc(OC)cc2)[C@H]2c3cc(C(=O)N(C)C)n(Cc4cc(F)c(F)c(F)c4)c3C[C@H]2CN1C(=O)c1ccccc1	0.397	-4.47 (inactive)	-0.00792 (inactive)	1.34 (inactive)	1.12 (inactive)	1.63	0.528	-0.312	0.712	-0.692	-1.69 (inactive)	0.946	3.64 (inactive)	0.0174 (inactive)	1.3 (inactive)	-1.37 (inactive)	0.968	-2.92 (inactive)	-1.41 (inactive)	-2.54
C=C(C(=O)CC[C@H](OC(=O)c1cccnc1)c1ccc(OCCO)cc1)C(C)C	0.287	-2.33 (inactive)	0.143 (inactive)	17.9 (active)	2.79 (inactive)	0.548	-0.0857	1.12	0.541	1.47	-0.903 (inactive)	0.282	23.1 (active)	5.33 (inactive)	1.01 (inactive)	1.24 (inactive)	0.136	-0.427 (inactive)	0.525 (inactive)	-1.85
COc1ccc(C(=O)Nc2ccc(CN3C(=O)[C@]4(O[C@H](CCn5cc([C@H](O)c6ccccc6)nn5)[C@@H]([Si](C)(C)c5ccc(OC)cc5)[C@@H]4C)c4ccccc43)cc2)cc1	-0.0249	-6.51 (inactive)	-0.675 (inactive)	-0.375 (inactive)	-1.22 (inactive)	-0.19	-0.0044	0.33	0.223	0.666	-0.372 (inactive)	0.193	3.29 (inactive)	1.02 (inactive)	0.741 (inactive)	1.26 (inactive)	0.319	0.753 (inactive)	0.206 (inactive)	2.27
C[N+](C)(C)CCCC[C@@H]1NC(=O)[C@H]2C[C@@H](C(=O)NCCCCCCN)[C@@H](c3cccc(OCCO)c3)N2C1=O	0.693	0.0395 (inactive)	0.406 (inactive)	-0.809 (inactive)	-0.254 (inactive)	1.65	0.794	1.33	1.25	2.04	-0.0261 (inactive)	1.29	1.19 (inactive)	0.156 (inactive)	3.3 (inactive)	0.0792 (inactive)	-0.161	1.12 (inactive)	0.64 (inactive)	1.58
